We go through eight compounds from PubChem BioAssay (NCI).

What all share (test): NCI-60 one-dose screen, 48 h (100 = growth as untreated, 0 = no growth, -100 = all killed)
The test system of assay [1] is HCT-15 colon. To be noted: 10 µM unless noted.
Assay [2] has as its system HT29 colon. To be noted: 10 µM unless noted.
Assay [3] has as its system SNB-75 CNS. The following applies: 10 µM unless noted.
The subject of assay [4] is SNB-19 CNS. To be noted: 10 µM unless noted.
Assay [5] concerns U251 CNS. To be noted: 10 µM unless noted.
Assay [6] has as its system PC-3 prostate. To be noted: 10 µM unless noted.
Assay [7] concerns SK-MEL-5 melanoma. To be noted: 10 µM unless noted.
Assay [8] has as its system UACC-62 melanoma. The following applies: 10 µM unless noted.
For assay [9], the system named is LOX IMVI melanoma. To be noted: 10 µM unless noted.
Assay [10] concerns SK-MEL-28 melanoma. The following applies: 10 µM unless noted.
Assay [11] has as its system SK-MEL-2 melanoma. To be noted: 10 µM unless noted.
The subject of assay [12] is EKVX NSCLC. To be noted: 10 µM unless noted.
The subject of assay [13] is SN12C renal. To be noted: 10 µM unless noted.
For assay [14], the system named is TK-10 renal. The following applies: 10 µM unless noted.
Assay [15] concerns A498 renal. To be noted: 10 µM.
For assay [16], the system named is CCRF-CEM leukemia. The following applies: 10 µM unless noted.
In assay [17] the test system is ACHN renal. To be noted: 10 µM unless noted.
Assay [18] has as its system CAKI-1 renal. To be noted: 10 µM unless noted.
Assay [19] deals with HL-60(TB) leukemia. To be noted: 10 µM unless noted.
For assay [20], the system named is UO-31 renal. The following applies: 10 µM unless noted.

Structures are written as SMILES. Compounds without any hit were thinned out: in the full panel of roughly 83,000, 20% have a hit.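 Activity criterion: percent growth below 10, measured after cells in 96-well plates were exposed to a single compound concentration for 48 hours.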 Values without a mark were called inactive. Active and inactive are the calls of the source.

As for `Brc1ccc2c(c1)c(-c1nc(-c3c[nH]c4ncccc34)cs1)cn2CCN1CCCCC1`, the growth in [1] was 20.8%; in assay [2], 27.4%; in [3], 67.7%; in assay [4], 90%; in assay [5], 42%; in [6], 51.4%. Besides, the growth in assay [7] was 68.2%; in assay [8] it was 78.2%; in assay [9] it was 65.4%; in assay [10], 106%; in assay [11], 82.7%; in assay [12] it was 66.9%. Moreover, the growth in [13] was 80%; in [14], 81.5%; in assay [15], 95.7%; in assay [16] it was 50.8%.
Turning to `COc1cc(C=Nc2cccc(Br)c2)ccc1N(CCCl)CCCl`, the growth in assay [1] was 82.4%; in assay [2], 63.4%; in assay [3] it was 69.1%; in assay [4] it was 91.9%; in assay [5], 73%; in assay [6] it was 68.4%. Moreover, the growth was 86% in [7]; 76.1% in assay [8]; 68.7% in assay [9]; 116% in [10]; 91.2% in assay [11]; 120% in assay [12]. Also, the growth was 84.5% in [13]; 92.9% in assay [14]; 18.2% in assay [17]; 5.9% (active) in assay [18]; 120% in assay [15]; 71.2% in assay [19]. Moreover, in [16], the growth was 63.5%.
On to `COC(=O)[C@H](Cc1ccccc1)NC(=O)c1csc([C@@H](C[C@H](C(C)C)N(C)C(=O)[C@@H](NC(=O)[C@H]2CCCCN2C)C2CC2)OC(C)=O)n1`, for which the growth was 13.1% in assay [1]; 5.33% (active) in assay [2]; 34.3% in assay [3]; 69.6% in [4]; -5.23% (active) in [5]; 11.3% in assay [6]. Moreover, the growth in assay [7] was -1.17% (active); in assay [8], 36.3%; in assay [9], 14.7%; in assay [10], 44.7%; in assay [11], 15.3%; in assay [12], 29.9%. Further, the growth is 21.6% in [13]; 35.9% in assay [20]; 28.9% in [17]; 24.1% in [18]; -7.28% (active) in assay [15]; 2.68% (active) in assay [16].
For the compound `O=C1NC(=O)C(=Cc2cn(C(=O)c3ccccc3)c3ccccc23)C(=O)N1`, the growth in assay [1] is 101%; in assay [2], 97%; in [3] it was 73.1%; in [4] it was 97.6%; in assay [5] it was 102%; in assay [6], 79.4%. Besides, the growth in assay [7] was 92.3%; in assay [8], 85.9%; in [9] it was 90.8%; in [10], 111%; in [11], 96.5%; in [12], 97.5%. The growth in assay [13] is 91.9%; in assay [14], 138%; in assay [17], 93.5%; in assay [18], 92.8%; in [15], 115%; in [19], 108%. Moreover, in [16], the growth was 104%.
Take `Cc1cc(C)c(CBr)c(C)c1`: the growth was 108% in assay [1]; 100% in assay [2]; 106% in assay [3]; 110% in assay [4]; 95.3% in [5]; 94% in [6]. The growth in [7] is 97.7%; in assay [8], 102%; in [9], 101%; in [10] it was 106%; in assay [11] it was 102%; in assay [12], 103%. The growth in assay [20] was 85.2%; in [14] it was 98.1%; in assay [17] it was 104%; in assay [18] it was 99.1%; in assay [15], 81.4%; in assay [19], 59.7%. In addition, the growth in [16] was 106%.
With `O=[N+]([O-])CC(O)C(Cl)(Cl)Cl` (stereo unspecified), the growth in assay [1] was 102%; in assay [2] it was 111%; in assay [3], 81.1%; in assay [4], 106%; in [5], 99.1%; in assay [6], 94.9%. Besides, the growth was 107% in assay [7]; 107% in assay [8]; 99.8% in [9]; 102% in assay [10]; 150% in assay [11]; 101% in assay [12]. The growth in assay [13] was 106%; in assay [20], 80.2%; in assay [17] it was 96.5%; in [15], 87.3%; in assay [19] it was 83.7%; in [16], -21.1% (active).
As for `CCOC(=S)S[C@H]1C[C@@H]2[C@H](CC[C@]3(C)C(=O)CC[C@@H]23)[C@@]2(C)CCC(=O)C=C12`, the growth was 101% in assay [1]; 111% in [2]; 93.1% in assay [3]; 99.5% in [4]; 102% in assay [5]; 106% in [6]. The growth in assay [7] is 103%; in assay [8] it was 94.3%; in assay [9], 97.9%; in assay [10] it was 104%; in assay [11], 116%; in assay [12] it was 102%. In addition, the growth is 93.9% in assay [13]; 109% in assay [17]; 99.6% in [18]; 110% in assay [15]; 101% in assay [19]; 107% in assay [16].
`CC1CCCC(C[N+](C)(C)C)C1=O` (stereo unspecified): the growth is 108% in assay [1]; 105% in assay [2]; 95.2% in [3]; 96.6% in assay [4]; 105% in assay [5]; 93.6% in assay [6]. The growth is 99.5% in assay [7]; 90% in assay [8]; 50.2% in assay [9]; 108% in [10]; 117% in assay [11]; 110% in [12]. Besides, the growth is 92.5% in assay [13]; 106% in assay [14]; 97.5% in assay [17]; 103% in [18]; 101% in assay [15]; 104% in assay [19]. Further, in assay [16], the growth was 95.2%.
